Values joined by “and” are separate entries in the source; they are usually repeats but may differ in a detail not shown here. Equal values may be shown once. This is part of a sample that, as a whole, favours compounds with a hit. Of some 83,000 tested, about 20% had one in any assay.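 Interpretation: 100, growth as untreated; towards 0, rising growth inhibition; 0, no net growth; 0 to -100, cell death. Compounds scoring below 10 were considered active.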 Active and inactive are the calls of the source.
What was measured:
Experiment in all cases: NCI-60 one-dose screen, 48 h (100 = growth as untreated, 0 = no growth, -100 = all killed)
Details in all cases: 10 µM unless noted
SR leukemia = tested on: SR leukemia
RPMI-8226 leukemia = tested on: RPMI-8226 leukemia
OVCAR-8 ovarian = tested on: OVCAR-8 ovarian
OVCAR-5 ovarian = tested on: OVCAR-5 ovarian
SK-OV-3 ovarian = tested on: SK-OV-3 ovarian
IGROV1 ovarian = tested on: IGROV1 ovarian
HS 578T breast = tested on: HS 578T breast
NCI/ADR-RES ovarian = tested on: NCI/ADR-RES ovarian
OVCAR-3 ovarian = tested on: OVCAR-3 ovarian
OVCAR-4 ovarian = tested on: OVCAR-4 ovarian

Measured: growth

COc1cc(Cl)ccc1C
inactive: SR leukemia 71.2% | RPMI-8226 leukemia 105% | OVCAR-8 ovarian 87.5% | OVCAR-5 ovarian 71.1% | SK-OV-3 ovarian 93.2% | IGROV1 ovarian 72.3% | HS 578T breast 115% | NCI/ADR-RES ovarian 97.4%

COc1ccc(C(=O)C(O)c2ccc(OC)cc2)cc1 (stereo unspecified)
inactive: SR leukemia 102% and 94% | RPMI-8226 leukemia 112% and 106% | OVCAR-8 ovarian 99.8% and 101% | OVCAR-5 ovarian 111% and 109% | SK-OV-3 ovarian 106% and 101% | IGROV1 ovarian 102% and 110% | OVCAR-3 ovarian 112% and 107% | HS 578T breast 112% and 102% | NCI/ADR-RES ovarian 102%

COC(=O)c1nc(=S)[nH]c(C(=O)OC)c1C(=O)c1ccccc1
inactive: SR leukemia 113% | RPMI-8226 leukemia 107% | OVCAR-8 ovarian 110% | OVCAR-5 ovarian 106% | SK-OV-3 ovarian 111% | IGROV1 ovarian 101% | OVCAR-3 ovarian 112% | HS 578T breast 99% | NCI/ADR-RES ovarian 108%

S=c1ccc2ccccc2[nH]1
inactive: SR leukemia 109% and 97.3% | RPMI-8226 leukemia 109% and 104% | OVCAR-8 ovarian 102% and 98.6% | OVCAR-5 ovarian 102% and 105% | SK-OV-3 ovarian 97.9% and 101% | IGROV1 ovarian 104% and 106% | HS 578T breast 97.7% and 103% | NCI/ADR-RES ovarian 107% and 110%

CSc1nc(N)c(N)c(N)n1
inactive: SR leukemia 90.8% | RPMI-8226 leukemia 102% | OVCAR-8 ovarian 103% | OVCAR-5 ovarian 120% | SK-OV-3 ovarian 81.3% | IGROV1 ovarian 108% | OVCAR-3 ovarian 113% | HS 578T breast 111% | NCI/ADR-RES ovarian 110%

CC(=O)Oc1ccc(C2(c3ccc(OC(C)=O)cc3)C(=O)Nc3ccccc32)cc1
active: OVCAR-4 ovarian 6.67% and -15.3% | OVCAR-3 ovarian -1.41% and -3.11% | HS 578T breast -18.5% and -15.5%
inactive: RPMI-8226 leukemia 108% and 75.1% | OVCAR-8 ovarian 27.1% and 25.5% | OVCAR-5 ovarian 103% and 89.5% | SK-OV-3 ovarian 115% and 114% | IGROV1 ovarian 65% and 46.1%
16.6% (inactive) and -4.21% (active): NCI/ADR-RES ovarian

O=C(Nc1ccccc1)OCC(CN1CCCCC1)OC(=O)Nc1ccccc1 (stereo unspecified)
inactive: SR leukemia 82.9% | RPMI-8226 leukemia 90.6% | OVCAR-8 ovarian 92.8% and 95.1% | OVCAR-5 ovarian 105% and 96.7% | SK-OV-3 ovarian 89.4% and 93.8% | IGROV1 ovarian 68.8% and 98.3% | OVCAR-3 ovarian 91.2% and 101% | HS 578T breast 91.6% | NCI/ADR-RES ovarian 85.6% and 96.1%

Nc1c(S(=O)(=O)O)cc(Br)c2c1C(=O)c1ccccc1C2=O
inactive: SR leukemia 93.8% and 91.4% | RPMI-8226 leukemia 96.7% and 104% | OVCAR-8 ovarian 106% and 92.1% | OVCAR-5 ovarian 113% and 101% | SK-OV-3 ovarian 85.6% and 102% | IGROV1 ovarian 105% and 88.9% | OVCAR-3 ovarian 102% and 121% | HS 578T breast 112% and 94.3% | NCI/ADR-RES ovarian 108% and 115%

Oc1cccnc1CN1CCOCC1
inactive: SR leukemia 103% | RPMI-8226 leukemia 104% and 96.7% | OVCAR-8 ovarian 93.5% and 95.3% | OVCAR-5 ovarian 112% and 92.8% | SK-OV-3 ovarian 101% and 105% | IGROV1 ovarian 106% and 109% | OVCAR-3 ovarian 118% and 110% | HS 578T breast 115% and 105% | NCI/ADR-RES ovarian 106% and 94.6%

CCOC(=O)c1ccc(C(=N)N)cc1
inactive: SR leukemia 103% | RPMI-8226 leukemia 89.7% | OVCAR-8 ovarian 105% | OVCAR-5 ovarian 120% | SK-OV-3 ovarian 108% | IGROV1 ovarian 107% | OVCAR-3 ovarian 102% | HS 578T breast 73.8% | NCI/ADR-RES ovarian 100%

O=C1c2ccccc2CN1c1ccccc1
inactive: SR leukemia 84.5% | RPMI-8226 leukemia 107% | OVCAR-8 ovarian 104% | OVCAR-5 ovarian 98% | SK-OV-3 ovarian 105% | IGROV1 ovarian 123% | OVCAR-3 ovarian 108% | HS 578T breast 115% | NCI/ADR-RES ovarian 105%

COc1cc(C2c3cc4c(cc3C(OC(=O)C[n+]3ccccc3)C3COC(=O)C23)OCO4)cc(OC)c1OC (stereo unspecified)
inactive: SR leukemia 11.5% | RPMI-8226 leukemia 36.2% | OVCAR-8 ovarian 14.7% | OVCAR-5 ovarian 54% | IGROV1 ovarian 16.5% | HS 578T breast 34.7%
active: OVCAR-3 ovarian -57.7% | NCI/ADR-RES ovarian -3.91%

CC(=O)c1cc2ccccc2o1
inactive: SR leukemia 98.3% | RPMI-8226 leukemia 98.6% | OVCAR-8 ovarian 115% | OVCAR-5 ovarian 87.7% | SK-OV-3 ovarian 96.8% | IGROV1 ovarian 110% | OVCAR-3 ovarian 114% | HS 578T breast 108% | NCI/ADR-RES ovarian 102%

CC1NC(C)c2ccc3ccccc3c2O1 (stereo unspecified)
inactive: SR leukemia 96.8% | RPMI-8226 leukemia 97.3% | OVCAR-8 ovarian 104% | OVCAR-5 ovarian 108% | SK-OV-3 ovarian 106% | IGROV1 ovarian 115% | OVCAR-3 ovarian 106% | HS 578T breast 108% | NCI/ADR-RES ovarian 105%

O=[N+]([O-])c1ccc(NC2CCCCC2)nc1
inactive: SR leukemia 98.1% | RPMI-8226 leukemia 111% and 101% | OVCAR-8 ovarian 118% and 101% | OVCAR-5 ovarian 104% and 100% | IGROV1 ovarian 116% and 104% | HS 578T breast 100% and 101% | NCI/ADR-RES ovarian 105% and 103%

NC(=O)Cc1nc(O)cc(=O)[nH]1
inactive: SR leukemia 93.5% | RPMI-8226 leukemia 85.2% | OVCAR-8 ovarian 93.8% | OVCAR-5 ovarian 109% | SK-OV-3 ovarian 89.7% | IGROV1 ovarian 109% | HS 578T breast 91.9% | NCI/ADR-RES ovarian 115%

O=C(O)C#Cc1ccc(Cl)cc1
inactive: SR leukemia 100% | RPMI-8226 leukemia 106% | OVCAR-8 ovarian 97.6% | OVCAR-5 ovarian 102% | SK-OV-3 ovarian 92.5% | IGROV1 ovarian 98.3% | OVCAR-3 ovarian 110% | HS 578T breast 93.6% | NCI/ADR-RES ovarian 108%

COCCNC(C)=O
inactive: SR leukemia 118% | RPMI-8226 leukemia 114% | OVCAR-8 ovarian 114% | OVCAR-5 ovarian 94.9% | SK-OV-3 ovarian 102% | IGROV1 ovarian 106% | OVCAR-3 ovarian 113% | HS 578T breast 106% | NCI/ADR-RES ovarian 120%

From PubChem BioAssay (NCI)
